Growth inhibition data for 20 compounds are collected here from PubChem BioAssay (NCI).

This is part of a sample that, as a whole, favours compounds with a hit. Of some 79,000 tested, about 15% had one in any assay. Values without a mark were called inactive. Active and inactive are the calls of the source. No stated cut-off is given here; in the data, active means growth inhibition above about 70%; inactive means the rest.

The nature of assay [1]: NCI Yeast Anticancer Drug Screen. Data for the rad50 strain (AID 155).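 Further: 0% = growth of vehicle-only cultures of the same strain.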 Conditions: S. cerevisiae rad50 strain growth inhibition; at 50.0 µM; hits give high values. The method, boiled down:
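Readout: growth inhibition relative to vehicle-treated cultures. Compound exposure was carried out in a genetically defined yeast strain deficient in DNA damage repair.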

A short description of assay [2]: NCI Yeast Anticancer Drug Screen. Data for the mec2-1 strain (AID 157). The following applies: S. cerevisiae mec2-1 strain, at 50.0 µM, hits give high values. The method, boiled down:
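Cells of the genetically defined mec2-1 yeast strain are incubated with test compound. Inhibition of growth is calculated against vehicle-treated controls.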

The nature of assay [3]: NCI Yeast Anticancer Drug Screen. Data for the sgs1 mgt1 strain (AID 161).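 Further: 0% = growth of cultures given vehicle only.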 The following applies: S. cerevisiae sgs1 mgt1 strain, at 50.0 µM, hits give high values. The method, boiled down:
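Mutant yeast exposed to compound; growth scored against vehicle-only wells.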

The nature of assay [4]: NCI Yeast Anticancer Drug Screen. Data for the cln2 rad14 strain (AID 165).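 Further: 0% = growth equal to vehicle treated cultures.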 The following applies: S. cerevisiae cln2 rad14 strain, at 50.0 µM, hits give high values. The method, boiled down: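 The screen exposed genetically defined yeast (cln2 rad14) to test compounds and scored growth inhibition relative to vehicle-treated controls.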
Assay [5] can be described thus: NCI Yeast Anticancer Drug Screen. Data for the bub3 strain (AID 167). Conditions: S. cerevisiae bub3 mutant strain, at 50.0 µM, hits give high values. Summed up:
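Readout: yeast growth inhibition, expressed relative to vehicle-only wells. The test organism is a mutant strain from a panel with lesions in DNA repair or checkpoint genes.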

Assay [6] can be described thus: NCI Yeast Anticancer Drug Screen. Data for the mlh1 rad18 strain (AID 175). Conditions: S. cerevisiae mlh1 rad18 strain growth inhibition; at 50.0 µM; hits give high values. Summed up: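 Compound-treated yeast growth, normalised to vehicle controls. Strain bears defined DNA repair mutations.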

In the case of `O=C(NC(NC(NC(=O)c1ccc([N+](=O)[O-])cc1)c1ccc([N+](=O)[O-])cc1)c1ccc([N+](=O)[O-])cc1)c1ccc([N+](=O)[O-])cc1` (stereo not given), the growth inhibition in assay [1] is 3.35%; in assay [2], -10.4%; in assay [3] it was 1.65%; in assay [4], -24.9%; in assay [5], -5.3%; in assay [6], -7.95%.
Take `Cn1c2ccccc2c(=O)c2cc(NC(=O)CCCCCCCC(=O)Nc3ccc4c(c3)c(=O)c3ccccc3n4C)ccc21`: the growth inhibition in assay [1] is -10.7%; in assay [2], -12.8%; in assay [3], -10.7%; in assay [4] it was -12.6%; in assay [5], -27.2%; in assay [6], -1.45%.
For the compound `CC(=Nc1cc(Cl)cc(Cl)c1)c1ccncc1`, the growth inhibition in assay [1] was -25.1%; in assay [2], -21.2%; in assay [3], -31.4%; in assay [4], -5.05%; in assay [5] it was 16.4%; in assay [6], -49.8%.
For `COc1cc(CN=c2nc(N(C)C)ss2)cc(OC)c1OC`, the growth inhibition is -27.8% in assay [1]; -11.2% in assay [2]; 9.15% in assay [3]; -3.35% in assay [4]; -11.6% in assay [5]; -4.35% in assay [6].
Consider `CCN(CC)CCC(=O)c1ccc(Oc2ccc(Cl)cc2)cc1`, for which the growth inhibition in assay [1] was 96.8% (active); in assay [2] it was 83.8% (active); in assay [3], 99% (active); in assay [4], 80.2% (active); in assay [5] it was 98.9% (active); in assay [6] it was 99.2% (active).
In the case of `CC1(C)CC(=O)C=C(NCCCCCCCCNC2=CC(=O)CC(C)(C)C2)C1`, the growth inhibition in assay [1] is -0.25%; in assay [2], 19.8%; in assay [3] it was 5.7%; in assay [4], 6.45%; in assay [5] it was 5%; in assay [6], 9.8%.
For `COC12C=CC(CC1)C(C)(C)C2=O` (stereo not given), the growth inhibition is 8.85% in assay [1]; -4.7% in assay [2]; -3.9% in assay [3]; 3.2% in assay [4]; -3.05% in assay [5]; -0.55% in assay [6].
Turning to `Nc1nc2c(c(=O)[nH]1)C(c1ccccc1)C(c1ccccc1)C2` (stereo not given), the growth inhibition in assay [1] was -2.85%; in assay [2] it was -8.65%; in assay [3], 3.8%; in assay [4] it was -27.4%; in assay [5], -9.5%; in assay [6], 0.15%.
For `COC(=O)C(C)CC(=O)c1ccc2ccc3cccc4ccc1c2c34` (stereo not given), the growth inhibition in assay [1] is -16.9%; in assay [2] it was -18.4%; in assay [3] it was -2.05%; in assay [4], -35.4%; in assay [5] it was 19.4%; in assay [6], -4.2%.
`COc1cc(Br)c(CC(=O)c2ccc3c(c2)OCO3)cc1OC`: the growth inhibition in assay [1] was 1.65%; in assay [2], 12.8%; in assay [3] it was 7.9%; in assay [4] it was -0.7%; in assay [5], 0%; in assay [6] it was 15.2%.
`Cc1cn(C2CC3OP(=O)(OCc4ccccc4)OCC3O2)c(=O)[nH]c1=O` (stereo not given): the growth inhibition is 5.35% in assay [1]; 7.1% in assay [2]; 16.1% in assay [3]; 7.25% in assay [4]; 8% in assay [5]; 4.15% in assay [6].
In the case of `CN(CC(=O)O)c1ccc([N+](=O)[O-])cc1[N+](=O)[O-]`, the growth inhibition in assay [1] was 8.75%; in assay [2], 8.55%; in assay [3], 10.4%; in assay [4] it was 52.9%; in assay [5] it was 26.4%; in assay [6], -1.15%.
As for `N#CC(c1ccc(Cl)cc1)c1ccc(N(CCO)CCO)cc1` (stereo not given), the growth inhibition in assay [1] was 9.4%; in assay [2], 1.25%; in assay [3], 2.75%; in assay [4], 5.85%; in assay [5], -12.1%; in assay [6], 13.8%.
On to `CN1CCCC1=Nc1ccc([N+](=O)[O-])cc1`, for which the growth inhibition was 23.1% in assay [1]; -3.55% in assay [2]; 23% in assay [3]; -29.3% in assay [4]; -11.9% in assay [5]; 25.9% in assay [6].
For `COc1cccc(OC)c1OC(=O)/C=C\C(=O)Oc1c(OC)cccc1OC`, the growth inhibition was 29.9% in assay [1]; -8.65% in assay [2]; 18.8% in assay [3]; -3.75% in assay [4]; -2.05% in assay [5]; 20.8% in assay [6].
Regarding `O=C(O)c1c[nH]c2cc(O)ccc2c1=O`, the growth inhibition in assay [1] is -0.5%; in assay [2] it was 3.3%; in assay [3], -4.75%; in assay [4] it was -6.5%; in assay [5], 15.3%; in assay [6], -2.7%.
As to `CCCC/C(CC)=N\N=C(/CC)CCCC`, the growth inhibition in assay [1] is 7.3%; in assay [2], 7.2%; in assay [3], 17.9%; in assay [4], -28.2%; in assay [5], 3.15%; in assay [6] it was 17.5%.
Regarding `CCOC(=O)CCOc1ccccc1`, the growth inhibition in assay [1] was 8%; in assay [2], 9.1%; in assay [3], 8.45%; in assay [4], 3.8%; in assay [5], -0.85%; in assay [6], 22.8%.
Regarding `COc1ccc(N)c(OC)c1`, the growth inhibition in assay [1] was -30.6%; in assay [2] it was -37%; in assay [3], -90%; in assay [4] it was 12.9%; in assay [5], -39.6%; in assay [6] it was -34%.
Consider `O=C(CN=C(CN(c1ccccc1)c1ccccc1)Oc1c(Cl)cc(Cl)cc1Cl)n1cnc2ccccc21`, for which the growth inhibition was 0.9% in assay [1]; -9% in assay [2]; 35.3% in assay [3]; -63.4% in assay [4]; -46.4% in assay [5]; 10.4% in assay [6].
